# Measurements published in PubChem BioAssay AID540364 (The Scripps Research Institute Molecular Screening Center, 2011).
# The whole screen tested about 360,000 compounds, of which about 2,000 (0.56%) were called active.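 How the source made its calls: active means activation above the average of all compounds screened plus 3 SD, cutoff fixed separately per campaign (cut at about 7.5% in these data); inactive means the rest.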 This excerpt belongs to a sample that is enriched for actives.
# Experiment: GAA850 frataxin promoter reporter upregulation – cell-based, luciferase luminescence, HEK293 lucGAA850, primary screen (AID 540364);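 further: 0% = DMSO wells and 100% = 10 µM SAHA wells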
# Details: HEK293 lucGAA850 FXN promoter luciferase reporter, 24 h; at 6 µM; active compounds read high; percent of 10 µM SAHA response
row,SMILES,activation
1,CC(=O)c1cnc(-c2ccccc2)s1,-1.26% (inactive)
2,COc1ccccc1N1CCN(C(=O)c2cc(-c3ccc(Br)cc3)on2)CC1,17.8% (active)
3,Cc1ccc(OCc2nc(C#N)c(N3CCCC3)o2)cc1,1.46% (inactive)
4,COc1ccc(NC(=O)CSCc2ccc([N+](=O)[O-])cc2)cc1OC,0.83% (inactive)
5,Cc1cc(C(=O)N/N=C\C(Br)=C\c2ccccc2)c(C)o1,11.4% (active)
6,COc1cccc(-n2cc3c(c2-c2ccccc2)c(=O)n(C)c(=O)n3C)c1,1.09% (inactive)
7,COc1ccc(-c2cc(C(=O)N(C)Cc3ccc(OC)c(OC)c3OC)c3ccccc3n2)cc1OC,-6.82% (inactive)
8,Cc1cc(=O)oc(C)c1C(=O)NCCN(C)Cc1ccccc1,1.1% (inactive)
9,COc1ccc(NC(=O)CSc2nc(SC)ns2)c(OC)c1,7.6% (active)
10,COc1ccc(CCNC(=O)C(=O)NCC2OCCN2S(=O)(=O)c2ccc(F)cc2)cc1OC (centres undefined),-0.5% (inactive)
11,CCN1C[C@@H]2[C@@H]3C(=O)N(Cc4ccccc4)C(=O)[C@@H]3[C@](C)(C1=O)N2C(=O)c1ccc(C(C)(C)C)cc1,1.3% (inactive)
12,O=C(/C=C/c1cc2c(cc1Br)OCO2)NCc1ccc(Cl)cc1,1.84% (inactive)
13,CN(Cc1ccccc1)C(=O)C1CCCN(c2ncnc3c2nc2n3CCCCC2)C1 (centres undefined),1.56% (inactive)
14,O=C(NCC1(N2CCCCC2)CCCCC1)c1ccc(NS(=O)(=O)c2ccc(F)cc2)cc1,2.54% (inactive)
15,CCC(C)N1C(=S)SC(C)(C)C1N(O)C(=O)NC1CCCCC1 (centres undefined),0.24% (inactive)
16,COc1ccc2[nH]c3nc(SCC(=O)NC4CC4)nnc3c2c1,0.57% (inactive)
17,Cc1ccc(-c2c3c(=O)n(C)c(=O)n(C)c3cn2-c2ccccc2O)cc1,-0.62% (inactive)
18,Cc1ccc(Sc2ccc(NC(=O)c3ccc(F)cc3)cc2C#N)cc1,-1.85% (inactive)
19,CCOC(=O)c1cc2c(=O)n3ccccc3nc2n(CC(C)C)c1=NC(=O)c1c(-c2c(F)cccc2Cl)noc1C,8.16% (active)
20,CC1CCC2(CC1)NC(=O)N(Cc1nnc(-c3cccs3)o1)C2=O (centres undefined),1.39% (inactive)

row,SMILES,activation
1,CCOC(=O)C1CCN(C(=O)CN2C(=O)NC(C)(c3ccc4cc(OC)ccc4c3)C2=O)CC1 (centres undefined),-1.63% (inactive)
2,COCOCCn1cc(CN2CCS(=O)(=O)N(Cc3ccc(-c4ccccc4)cc3)C(CC(C)C)C2=O)nn1 (centres undefined),-0.25% (inactive)
3,N#Cc1ccc(CSc2ncccn2)cc1,2.06% (inactive)
4,NC(=O)c1ccsc1NC(=O)COC(=O)COc1ccc(C=O)cc1,1.47% (inactive)
5,Cc1noc(C)c1-c1ccc(C(=O)NCc2ccncc2)c2occc12,3.59% (inactive)
6,Cc1cc(C(=O)NCCc2ccc(Cl)cc2)c(C)o1,3.56% (inactive)
7,O=C(Nc1nccs1)C1CCCN1S(=O)(=O)c1cccc2cccnc12 (centres undefined),-0.14% (inactive)
8,COc1ccc(-c2nnc(SCC(=O)c3cccs3)o2)c(OC)c1,7.8% (active)
9,CC(C)CN(C(=O)CSc1nncn1C)C1CCS(=O)(=O)C1 (centres undefined),0.57% (inactive)
10,Cc1nn(-c2ccccc2)c(C)c1/C=N/NC(=O)CSc1nc2ccccc2c(=O)n1-c1ccccc1,0.81% (inactive)
11,O=S(=O)(c1ccc(Sc2nnc3ccccn23)nc1)N1CCOCC1,-1.38% (inactive)
12,O=C1[C@H]2[C@@H](c3ccc(F)cc3)N3C(=O)N(c4ccc(C(F)(F)F)cc4)C(=O)[C@@]3(Cc3ccccc3)[C@H]2C(=O)N1C1CCCCC1,7.65% (active)
13,Cc1ccc(SC(CC(=O)c2ccc(C(C)(C)C)cc2)C(=O)O)cc1 (centres undefined),9.01% (active)
14,CC(=O)N1c2ccc(S(=O)(=O)N3CCC(C(=O)NC4CCCC(C)C4C)CC3)cc2CC1C (centres undefined),1.08% (inactive)
15,CC(C)c1ccc(S(=O)(=O)N2CCC3(CC2)OCCO3)cc1,-0.76% (inactive)
16,CC(OC(=O)CCC(=O)c1ccccc1)C(=O)Nc1ccc(F)cc1 (centres undefined),0.37% (inactive)
17,CCc1c(-c2ccccc2)nc(N)c(C#N)c1-c1cccs1,3.81% (inactive)
18,CCN1CCN(c2nc(Nc3cccc(F)c3)nc(N)c2[N+](=O)[O-])CC1,3.12% (inactive)
19,O=C(CN1C(=O)NC2(CCCC2)C1=O)NCC1CCCO1 (centres undefined),0.59% (inactive)
20,CCOCCCNC(=O)C(NC(=O)CNC(=O)c1ccccc1)c1ccc(C)cc1 (centres undefined),1.83% (inactive)

row,SMILES,activation
1,O=C(/C=C/Sc1ncn[nH]1)c1ccc(Cl)cc1,23.3% (active)
2,CCCC1NC(=O)NC(C)=C1C(=O)OCC (centres undefined),0.3% (inactive)
3,COc1ccc2[nH]c(=O)c(CN(Cc3nnnn3CCc3ccccc3)CC3CCCO3)cc2c1 (centres undefined),7.67% (active)
4,COc1ccc(-c2cc3nc(NCCOc4ccccc4)ccn3n2)cc1,0.64% (inactive)
5,CNc1nc(Nc2ccc(C)c(Cl)c2)nc(N)c1[N+](=O)[O-],17.5% (active)
6,Cc1ccc(-c2cc(C(=O)N/N=C/C=C/c3ccccc3)n[nH]2)o1,1.11% (inactive)
7,CCCCN(CC(=O)NC(C)(C)C)C(=O)C(=O)Nc1ccc2c(c1)OCCO2,0.41% (inactive)
8,CC(C)c1ccc(NC2CCCN(C(=O)c3ccncc3)C2)cc1 (centres undefined),3.59% (inactive)
9,CC[C@]1(C(=O)OC)[C@H]2C(=O)N(Cc3ccccc3)C(=O)[C@H]2[C@H]2CN=C(SCc3ccc(Cl)cc3)N21,17.8% (active)
10,Cc1ccc2[nH]c(=O)c(COC(=O)c3ccccn3)cc2c1,-0.35% (inactive)
11,CCOCCCNC(=O)c1cc2c(=O)n3ccccc3nc2s1,3.92% (inactive)
12,COc1cc2c(cc1OC)C(C(=O)Nc1cc(C)c(OC)c(C)c1)CC(=O)N2 (centres undefined),1.49% (inactive)
13,Oc1ccc(C2Nc3cccc4cccc(c34)N2)cc1,1.97% (inactive)
14,COc1ccc(-c2csc(Nc3cccc(C)n3)n2)cc1OC,0.8% (inactive)
15,Nc1nc(NCCCN2CCOCC2)nc(Nc2ccccc2)c1[N+](=O)[O-],0.67% (inactive)
16,CS(=O)(=O)c1ccc2nnn(OCC(=O)Nc3cccc(C#N)c3)c2c1,-0.17% (inactive)
17,CN1CCc2nc(SC(C(=O)O)c3ccccc3)c(C#N)c(-c3cccs3)c2C1 (centres undefined),1.01% (inactive)
18,CN(C)[C@@H]1C(=O)C(C(N)=O)=C(O)[C@@]2(O)C(=O)C3=C(O)c4c(O)ccc(Cl)c4[C@@H](O)[C@H]3C[C@@H]12,13.6% (active)
19,CN(C)CCNC(=O)c1cccc(-c2cnc3c(NC=O)cc(-c4cccc(C(F)(F)F)c4)cn23)c1,-0.71% (inactive)
